Experimental data: PubChem BioAssay (EPA / NIEHS)
Results filed as inconclusive are left out. Active and inactive are the calls of the source. The calls were made as follows, unless noted: active = hit-call score of the fitted dose curve at least 0.9, where 1 is the maximum; inactive = score below 0.9.

What was measured:
[1] = CCTE_Harrill_HTTr_CellCount_MCF7: CCTE's Cell Proliferation Assessment for the High-Throughput Transcriptomics (HTTr) Platform, Harrill Lab (AID 2284012; active = hit-call score of the fitted dose curve at least 0.9, where 1 is the maximum;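 also: cells exposed to compound for six hours; intended direction is loss of nuclei count meaning fewer cells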)
Procedure, shortened: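 Cell count served as viability reporter: loss of Hoechst-stained nuclei, counted by high content imaging, marks decreased growth or survival. Exposure was 6 h in MCF-7 cells across eight concentrations, with DMSO as baseline.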

[2] = read-out: Interleukin 6 (IL6), IL6 (gene 3569); assay: BSK_BT_xIL6: BioMAP Diversity Plus: BT Assay for Interleukin 6 (IL6) Biomarker Activity (AID 2284228); settings: primary human B cells with PBMC
Procedure, shortened: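 Human B cell/PBMC co-culture; secreted IL-6 quantified by Luminex xMAP 24 h after chemical dosing, fitted relative to DMSO. Parallel PBMC viability by Alamar Blue after 1 h pretreatment, 20 ng/mL SEB and TSST-1, 90 h incubation.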

[3] = read-out: Tumor necrosis factor (Homo sapiens) (UniProt P01375); assay: BSK_BT_xTNFa: BioMAP Diversity Plus: BT Assay for Tumor necrosis factor alpha (TNF-alpha) Biomarker Activity (AID 2284230); settings: primary human B cells with PBMC
Procedure, shortened: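 Endpoint derived in the positive direction versus DMSO vehicle. Cells: B cells together with PBMC, exposed 24 h before TNF-alpha in the medium was read on the Luminex xMAP platform.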

[4] = read-out: Vascular cell adhesion molecule 1 (VCAM1), VCAM1 (gene 7412); assay: BSK_MyoF_VCAM1: BioMAP Diversity Plus: MyoF Assay for Vascular cell adhesion molecule 1 (VCAM1) Biomarker Activity (AID 2284231); settings: primary human lung fibroblasts
Procedure, shortened: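 Primary human lung fibroblasts (BioMAP MyoF system) dosed with chemical, VCAM-1 measured by ELISA 24 hours later. Fitted in the positive direction against DMSO; parallel SRB staining assessed cytotoxicity.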

[5] = read-out: Collagen I, COL1A1 (gene 1277); assay: BSK_MyoF_CollagenI: BioMAP Diversity Plus: MyoF Assay for Collagen I Biomarker Activity (AID 2284238); settings: primary human lung fibroblasts
Procedure, shortened: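 Primary human lung fibroblasts (MyoF system) treated 24 h; Collagen I quantified by ELISA and fitted in positive direction against DMSO. Parallel SRB total-protein staining assessed overt cytotoxicity.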

[6] = read-out: Interleukin 17F (IL17F), IL17F (gene 112744); assay: BSK_BT_xIL17F: BioMAP Diversity Plus: BT Assay for Interleukin 17F (IL17F) Biomarker Activity (AID 2284243); settings: primary human B cells with PBMC
Procedure, shortened: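 Human PBMC co-cultured with B cells, compound exposure 24 h; secreted IL-17F quantified by Luminex xMAP, referenced to DMSO control. PBMC viability measured in parallel by Alamar Blue reduction.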

[7] = read-out: Actin alpha 1 (ACTA1), ACTA1 (gene 58); assay: BSK_MyoF_ACTA1: BioMAP Diversity Plus: MyoF Assay for Actin alpha 1 (ACTA1) Biomarker Activity (AID 2284244); settings: primary human lung fibroblasts
Procedure, shortened: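 Cells were exposed to chemical for 24 h before a-SMA levels were quantified by ELISA in human lung fibroblasts. Increases were fitted against DMSO as negative control; parallel SRB staining (0.1% after 10% TCA fixation, 560 nm) assessed cytotoxicity.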

[8] = read-out: Basic fibroblast growth factor (bFGF), FGF2 (gene 2247); assay: BSK_MyoF_bFGF: BioMAP Diversity Plus: MyoF Assay for Basic fibroblast growth factor (bFGF) Biomarker Activity (AID 2284246); settings: primary human lung fibroblasts
Procedure, shortened: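 Chemicals are added to human lung fibroblast cultures and incubated 24 h. bFGF is then measured by ELISA, while parallel cultures receive SRB staining for total protein as a cytotoxicity check. Data are fitted upward against DMSO.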

[9] = read-out: Collagen IV, COL4A1 (gene 1282); assay: BSK_MyoF_CollagenIV: BioMAP Diversity Plus: MyoF Assay for Collagen IV Biomarker Activity (AID 2284247); settings: primary human lung fibroblasts
Procedure, shortened: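 Human lung fibroblast system, 24 h chemical exposure. Endpoint: Collagen IV by ELISA, upward fit vs DMSO.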

[10] = read-out: Interleukin-8 (IL8), CXCL8 (gene 3576); assay: BSK_MyoF_IL8: BioMAP Diversity Plus: MyoF Assay for Interleukin-8 (IL8) Biomarker Activity (AID 2284261); settings: primary human lung fibroblasts
Procedure, shortened: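 Human lung fibroblast (MyoF system) cultures dosed for 24 h, then IL-8 measured by ELISA. Response taken relative to DMSO; parallel SRB total-protein staining for cytotoxicity.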

[11] = read-out: Decorin, DCN (gene 1634); assay: BSK_MyoF_Decorin: BioMAP Diversity Plus: MyoF Assay for Decorin Biomarker Activity (AID 2284265); settings: primary human lung fibroblasts
Procedure, shortened: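 Human lung fibroblast cultures were dosed for 24 h, and decorin was then measured by ELISA. Parallel cultures were stained with sulforhodamine B for total protein as a cytotoxicity check. Gain of signal was fitted relative to DMSO.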

[12] = BSK_MyoF_SRB: Viability Assessment in the BioMAP Diversity Plus: MyoF Assay (AID 2284267); settings: primary human lung fibroblasts;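 also: total protein by SRB absorbance in parallel cultures as cytotoxicity measure; cells assessed 24 h after compound addition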
Procedure, shortened: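 Confluent human lung fibroblasts were exposed to test chemicals for 24 h. Parallel wells were then fixed in 10% TCA, stained with 0.1% sulforhodamine B and measured at 560 nm. DMSO served as baseline for curve fitting.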

[13] = target: Glucocorticoid receptor (Homo sapiens) (UniProt P04150); assay: ATG_GR_TRANS: Attagene TRANS-FACTORIAL HepG2 Assay for human Glucocorticoid Receptor (GR) (AID 2282978; active = hit-call score of the fitted dose curve at least 0.9, where 1 is the maximum;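 also: activators score as hits since higher reporter transcript over DMSO is fitted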); settings: HepG2 Attagene TRANS GR reporter, mRNA transcription
Procedure, shortened: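 In this trans-factorial format, exogenous NR-GAL4 chimeric proteins in transfected HepG2 cells regulate GAL4-UAS reporter transcription. After 24 h treatment, reporter mRNA induction relative to DMSO is read by RT-PCR and capillary electrophoresis.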

[14] = target: human RAR-related Orphan Receptor beta (RORb), RORB (gene 6096) (UniProt Q92753); assay: ATG_RORb_TRANS: Attagene TRANS-FACTORIAL HepG2 Assay for human RAR-related Orphan Receptor beta (RORb) (AID 2283010; active = hit-call score of the fitted dose curve at least 0.9, where 1 is the maximum)
Procedure, shortened: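 Transfect HepG2 with multiple GAL4-UAS reporter transcription units; dose chemicals for 24 h; isolate RNA, reverse-transcribe and PCR-amplify reporter sequences; label, digest and resolve fragments by capillary electrophoresis; fit increases relative to DMSO.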

[15] = tested on: Thyroperoxidase (TPO), gene 54314; assay: CCTE_Simmons_AUR_rTPO: CCTE's Amplex UltraRed Assay for Thyroperoxidase (TPO) Inhibition, Simmons Lab (AID 2283662; active = hit-call score of the fitted dose curve at least 0.9, where 1 is the maximum;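 as to AC50: potency for loss of signal meaning inhibition of peroxidase activity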)
Procedure, shortened: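 Endpoint is decreased Amplex UltraRed fluorescence after a 30-min, 37C reaction of rat thyroid microsomes with 300 uM H2O2. Eight test concentrations (5 nM–87.5 uM final) in 0.5% DMSO, three biological replicates each.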

[16] = target: Luciferin 4-monooxygenase (Photinus pyralis) (UniProt P08659); assay: CCTE_Simmons_QuantiLum_inhib_2: CCTE's Firefly Luciferase Inhibition Assay, Simmons Lab (AID 2283767; active = hit-call score of the fitted dose curve at least 0.9, where 1 is the maximum)
Procedure, shortened: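 First, 5 ng purified luciferase in phosphate buffer with BSA is dispensed per well. Next, test chemicals (5 nM to 87.5 uM final, 0.5% DMSO) are added and incubated 30 min at 37C in darkness. Finally, luciferin reagent is injected and luminescence read kinetically.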

[17] = CEETOX_H295R_MTT_cell_viability: Viability Assessment in the CeeTox HT-H295R MTT Assay (AID 2283718);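 as to AC50: curve fitted both ways so AC50 may mark viability loss or gain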
Procedure, shortened: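 MTT reduction (0.5 mg/ml, 4 h at 37 C; absorbance at 570 and 650 nm) gave viability as background-corrected percent change versus controls. H295R cells had 48 h forskolin (10 uM) prestimulation, then 48 h chemical exposure at 0.1% DMSO.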

[18] = target: human Retinoic Acid Receptor gamma (RARg), RARG (gene 5916) (UniProt P13631); assay: ATG_RARg_TRANS: Attagene TRANS-FACTORIAL HepG2 Assay for human Retinoic Acid Receptor gamma (RARg) (AID 2283009; active = hit-call score of the fitted dose curve at least 0.9, where 1 is the maximum)
Procedure, shortened: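 TRANS format measured activity of exogenous NR-GAL4 fusion (RARg) in transfected HepG2 liver cells after 24 h dosing. Induced reporter RNA was detected by RT-PCR/capillary electrophoresis fluorescence, analysed in the positive direction against DMSO.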

[19] = target: Retinoic acid receptor alpha (Homo sapiens) (UniProt P10276); assay: ATG_RARa_TRANS: Attagene TRANS-FACTORIAL HepG2 Assay for human Retinoic Acid Receptor alpha (RARa) (AID 2283005; active = hit-call score of the fitted dose curve at least 0.9, where 1 is the maximum)
Procedure, shortened: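 Reporter transcripts, measured by RT-PCR with fluorescent labeling and capillary electrophoresis after 24 h dosing, reflect activity of an exogenous human RARa–GAL4 fusion in transiently transfected HepG2. Fitted for increase relative to DMSO.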

[20] = target: human Retinoic Acid Receptor beta (RARb), RARB (gene 5915) (UniProt P10826); assay: ATG_RARb_TRANS: Attagene TRANS-FACTORIAL HepG2 Assay for human Retinoic Acid Receptor beta (AID 2283004; active = hit-call score of the fitted dose curve at least 0.9, where 1 is the maximum)
Procedure, shortened: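 HepG2 cells were transiently transfected with GAL4-UAS reporter units that report activity of exogenous chimeric NR-Gal4 proteins, then exposed to compound for 24 h. Reporter mRNA was quantified by RT-PCR with capillary electrophoresis fluorescence, as gain of signal over DMSO.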

Measured: AC50

Chain of Retinoic acid receptor alpha (Homo sapiens) (P10276 whole entry, looked up, the tested form may be a part): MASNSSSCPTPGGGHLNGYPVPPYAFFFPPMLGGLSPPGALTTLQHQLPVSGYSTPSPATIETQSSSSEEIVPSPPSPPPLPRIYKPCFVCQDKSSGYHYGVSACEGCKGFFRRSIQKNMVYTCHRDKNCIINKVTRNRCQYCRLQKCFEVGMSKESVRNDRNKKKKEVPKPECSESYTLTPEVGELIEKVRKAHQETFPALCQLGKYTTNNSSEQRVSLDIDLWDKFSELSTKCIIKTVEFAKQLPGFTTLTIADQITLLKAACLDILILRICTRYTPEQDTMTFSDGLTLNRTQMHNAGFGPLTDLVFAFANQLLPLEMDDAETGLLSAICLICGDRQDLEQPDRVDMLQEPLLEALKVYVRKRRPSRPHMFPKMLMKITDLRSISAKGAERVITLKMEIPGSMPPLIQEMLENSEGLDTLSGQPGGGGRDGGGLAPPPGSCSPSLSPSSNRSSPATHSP
Chain of human RAR-related Orphan Receptor beta (RORb), RORB (gene 6096) (Q92753 whole entry, looked up, the tested form may be a part): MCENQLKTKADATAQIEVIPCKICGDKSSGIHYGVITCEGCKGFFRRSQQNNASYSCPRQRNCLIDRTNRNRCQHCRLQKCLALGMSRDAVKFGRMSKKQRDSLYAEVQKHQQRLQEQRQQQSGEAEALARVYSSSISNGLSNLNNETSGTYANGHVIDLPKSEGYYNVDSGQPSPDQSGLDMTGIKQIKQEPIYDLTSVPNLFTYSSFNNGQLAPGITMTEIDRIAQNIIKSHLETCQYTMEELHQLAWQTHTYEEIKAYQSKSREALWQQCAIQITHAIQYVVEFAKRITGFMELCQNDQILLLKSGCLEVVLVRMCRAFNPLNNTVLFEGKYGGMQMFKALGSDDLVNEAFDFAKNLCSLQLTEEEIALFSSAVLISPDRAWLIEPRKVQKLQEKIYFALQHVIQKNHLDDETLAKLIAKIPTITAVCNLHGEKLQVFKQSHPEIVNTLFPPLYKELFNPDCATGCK
Chain of Luciferin 4-monooxygenase (Photinus pyralis) (P08659 whole entry, looked up): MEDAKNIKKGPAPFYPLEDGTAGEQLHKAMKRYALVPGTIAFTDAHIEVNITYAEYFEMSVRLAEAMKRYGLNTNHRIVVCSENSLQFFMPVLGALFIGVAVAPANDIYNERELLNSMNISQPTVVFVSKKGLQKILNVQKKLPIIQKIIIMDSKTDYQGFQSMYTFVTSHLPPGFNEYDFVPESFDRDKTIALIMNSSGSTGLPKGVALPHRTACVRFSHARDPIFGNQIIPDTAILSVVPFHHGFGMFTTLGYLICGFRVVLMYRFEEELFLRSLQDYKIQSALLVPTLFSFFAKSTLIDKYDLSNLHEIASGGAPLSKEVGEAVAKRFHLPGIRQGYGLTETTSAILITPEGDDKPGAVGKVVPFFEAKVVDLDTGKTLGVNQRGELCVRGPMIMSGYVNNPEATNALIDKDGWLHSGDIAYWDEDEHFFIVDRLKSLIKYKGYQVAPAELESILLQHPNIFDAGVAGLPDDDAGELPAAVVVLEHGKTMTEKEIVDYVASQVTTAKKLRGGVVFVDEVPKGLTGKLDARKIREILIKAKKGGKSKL
Chain of human Retinoic Acid Receptor gamma (RARg), RARG (gene 5916) (P13631 whole entry, looked up, the tested form may be a part): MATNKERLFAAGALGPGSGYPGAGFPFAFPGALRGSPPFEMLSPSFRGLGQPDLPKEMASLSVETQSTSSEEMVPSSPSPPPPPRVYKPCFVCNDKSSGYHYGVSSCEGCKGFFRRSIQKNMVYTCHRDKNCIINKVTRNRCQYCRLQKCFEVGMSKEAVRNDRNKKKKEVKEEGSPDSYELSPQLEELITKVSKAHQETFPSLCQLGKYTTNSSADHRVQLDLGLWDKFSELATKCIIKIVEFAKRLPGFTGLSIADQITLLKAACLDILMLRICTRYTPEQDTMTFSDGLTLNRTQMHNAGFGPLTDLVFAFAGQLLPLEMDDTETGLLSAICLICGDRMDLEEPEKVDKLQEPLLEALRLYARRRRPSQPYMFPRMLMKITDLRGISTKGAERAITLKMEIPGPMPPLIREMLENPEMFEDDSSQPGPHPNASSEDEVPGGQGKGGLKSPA
Chain of Tumor necrosis factor (Homo sapiens) (P01375 whole entry, looked up): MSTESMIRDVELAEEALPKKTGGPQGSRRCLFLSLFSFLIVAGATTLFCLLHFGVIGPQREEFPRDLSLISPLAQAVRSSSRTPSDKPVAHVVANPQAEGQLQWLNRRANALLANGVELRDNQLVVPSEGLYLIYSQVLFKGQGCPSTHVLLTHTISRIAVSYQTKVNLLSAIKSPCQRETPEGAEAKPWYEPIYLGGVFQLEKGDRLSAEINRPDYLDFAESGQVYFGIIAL
Chain of Glucocorticoid receptor (Homo sapiens) (P04150 whole entry, looked up, the tested form may be a part): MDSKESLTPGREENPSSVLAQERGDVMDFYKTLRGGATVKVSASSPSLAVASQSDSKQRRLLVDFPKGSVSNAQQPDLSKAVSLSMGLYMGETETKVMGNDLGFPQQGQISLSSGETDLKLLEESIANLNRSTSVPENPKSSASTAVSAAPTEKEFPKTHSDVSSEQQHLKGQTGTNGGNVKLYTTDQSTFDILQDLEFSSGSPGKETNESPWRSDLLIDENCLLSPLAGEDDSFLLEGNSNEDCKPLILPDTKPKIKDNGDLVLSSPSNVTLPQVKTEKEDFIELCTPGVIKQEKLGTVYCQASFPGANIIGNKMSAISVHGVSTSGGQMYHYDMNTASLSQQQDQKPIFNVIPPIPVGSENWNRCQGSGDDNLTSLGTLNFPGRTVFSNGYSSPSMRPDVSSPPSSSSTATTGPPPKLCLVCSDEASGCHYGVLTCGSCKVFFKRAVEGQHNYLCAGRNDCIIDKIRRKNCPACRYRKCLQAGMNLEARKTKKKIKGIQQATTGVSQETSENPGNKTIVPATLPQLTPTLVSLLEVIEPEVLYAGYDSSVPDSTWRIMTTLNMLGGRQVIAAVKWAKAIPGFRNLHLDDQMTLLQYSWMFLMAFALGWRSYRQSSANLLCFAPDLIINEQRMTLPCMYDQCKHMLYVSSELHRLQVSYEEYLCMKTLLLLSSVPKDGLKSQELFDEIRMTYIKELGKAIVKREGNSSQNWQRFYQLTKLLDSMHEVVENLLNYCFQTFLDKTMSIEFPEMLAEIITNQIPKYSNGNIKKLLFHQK
Chain of human Retinoic Acid Receptor beta (RARb), RARB (gene 5915) (P10826 whole entry, looked up, the tested form may be a part): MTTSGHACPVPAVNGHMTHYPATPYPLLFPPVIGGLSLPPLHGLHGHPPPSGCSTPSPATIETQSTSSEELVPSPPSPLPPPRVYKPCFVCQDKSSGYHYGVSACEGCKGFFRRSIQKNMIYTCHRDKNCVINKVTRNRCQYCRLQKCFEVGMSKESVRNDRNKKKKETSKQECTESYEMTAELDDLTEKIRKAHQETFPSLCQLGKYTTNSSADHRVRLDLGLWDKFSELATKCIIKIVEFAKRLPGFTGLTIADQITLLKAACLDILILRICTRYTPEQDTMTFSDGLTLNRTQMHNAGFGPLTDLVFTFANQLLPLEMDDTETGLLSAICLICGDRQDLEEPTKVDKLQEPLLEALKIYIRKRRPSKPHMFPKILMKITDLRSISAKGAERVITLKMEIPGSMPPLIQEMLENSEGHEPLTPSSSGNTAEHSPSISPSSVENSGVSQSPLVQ

O=c1[nH]c(Cl)c(Cl)cc1Cl
not listed: [13] | [14] | [15] | [16] | [17] | [18] | [19] | [20]
inactive: all other assays above

CC(C)c1ccc(O)cc1
active: [15] 2.24 µM
inactive: [13] | [14] | [16]

Nc1ccc(Cl)c(Cl)c1
inactive: [17] | [16]
active: [15] 1.16 µM

Nc1ccccc1C(=O)Oc1ccc2ccccc2c1
inactive: [13]

N#Cc1cccc(C#N)c1
inactive: [13]

CC(=O)/C=C/c1ccccc1
active: [2] 20 µM | [3] 20 µM | [6] 20 µM
inactive: [4] | [5] | [7] | [8] | [9] | [10] | [11] | [12]

C=CC(=O)OCC(CC)CCCC (stereo not given)
active: [11] 0.016 µM
not listed: [1] | [14] | [17] | [18] | [19] | [20]
inactive: all other assays above

Clc1ccc(-c2ccccc2)cc1
not listed: [1] | [14] | [15] | [16] | [17] | [18] | [19] | [20]
inactive: all other assays above

C[N+](C)(C)CC(=O)[O-]
inactive: [14]

O=CNC(N1CCN(C(NC=O)C(Cl)(Cl)Cl)CC1)C(Cl)(Cl)Cl (stereo not given)
inactive: [17] | [1]

CC(C)COP(=O)(OCC(C)C)OCC(C)C
inactive: [2] | [3] | [4] | [5] | [6] | [7] | [8] | [9] | [10] | [11] | [12]

ClC1=C(Cl)[C@]2(Cl)[C@@H]3[C@@H](Cl)[C@H](Cl)C[C@@H]3[C@@]1(Cl)C2(Cl)Cl
inactive: [18] | [14]

CC(C)C#N
inactive: [19] | [18]

Cc1cc(C)c(C2=C(OC(=O)CC(C)(C)C)C3(CCCC3)OC2=O)c(C)c1
active: [17] 93.1 µM

[Cl][Sb]([Cl])[Cl]
inactive: [14] | [1]

O=[N+]([O-])O
inactive: [18]

CCC1CCC(=O)O1 (stereo not given)
inactive: [20] | [19]

CC1CCC(=O)O1 (stereo not given)
inactive: [13]

CCOC(=O)C1OC1(C)c1ccccc1 (stereo not given)
inactive: [14]

C[C@]12CC[C@H](O)C[C@H]1CC[C@@H]1[C@@H]2C[C@@H](O)[C@]2(C)[C@@H](C3=CC(=O)OC3)CC[C@]12O
active: [17] 2.57 µM

C[N+](=O)[O-]
inactive: [13]

O=S(=O)(c1ccccc1)c1ccccc1
not listed: [13] | [14] | [15] | [16] | [17] | [20]
inactive: all other assays above
